Measurements reported in PubChem BioAssay (NCI).
About 83,000 compounds went through this panel and 20% of them were active in at least one assay; those are over-represented in the sample as a whole.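 Step 1: grow cells in 96-well plates. Step 2: add test compound at a single concentration. Step 3: incubate 48 h. Step 4: record percent growth.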 Calls of active or inactive are those of the source.

system: NCI-H522 lung; test: NCI-60 one-dose screen, 48 h (100 = growth as untreated, 0 = no growth, -100 = all killed); conditions: 10 µM unless noted
Procedure: Growth inhibition of the NCI-H522 human Non-Small Cell Lung tumor cell line is measured as a screen for anti-cancer activity. Cells are grown in 96 well plates and exposed to the test compound for 48 hours. Compounds are tested at a single concentration, which is 10^-5 M for most compounds. The reported endpoint is percent growth (GI% or GIPRCNT), where numbers from 0 - 100% represent growth inhibition, and numbers from -100% - 0 represent cell death. For example, a value of 40 represents 60% growth inhibition. A value of 0 means no net growth occurred over the course of the experiment. A value of -40 indicates 40% of cells at the beginning of the experiment died by the end of the experiment. A value of -100 means all cells are dead at the end of the experiment.
NCI-60 Human Tumor Cell Lines Screen was performed using the standard one-dose NCI protocol, which is described in more detail at https://dtp.cancer.gov/discovery_development/nci-60/default.htm.
Compounds with GIPRCNT values below 10 were considered active. Activity score was based on GIPRCNT using the following formula: […]
Score is 0 for GIPRCNT values of 100 or above, 50 for GIPRCNT values of 0, and 100 for GIPRCNT values of -100.

| SMILES | growth |
| --- | --- |
| NC(=O)C1(N2CCCCC2)CCN(CCCC(=O)c2ccc(F)cc2)CC1 | -30.2% (active) |
| COc1ccc(/C=C/C(=O)c2ccc(OC)c(OC)c2)cc1O | 51.9% (inactive) |
| C=C1C(=O)O[C@H]2[C@H]1CC/C(COC(=O)CCCCCC(=O)OC/C1=C/CC[C@@]3(C)O[C@H]3[C@H]3OC(=O)C(=C)[C@@H]3CC1)=C\CC[C@@]1(C)O[C@@H]21 | -72.5% (active) |
| CC(O)/C=C/C=C/C(O)CC/C=C/C(=O)NCC(C)(C)O (stereo not given) | 79.4% (inactive) |
| O=C(Nc1ccc2cc3ccc(NC(=O)N4CCCCCC4)cc3nc2c1)N1CCCCCC1 | -70.4% (active) |
| CC(=O)c1c(C)[nH]c(-c2nc3ccc(N4CCN(C)CC4)cc3[nH]2)c1-c1ccccc1 | 25.4% (inactive) |
| CN1C(=O)N(C)C2NC(N/N=C/c3ccccc3)=NC21 (stereo not given) | 104% (inactive) |
| O=C(Nc1nc2ccc(S(=O)(=O)Nc3ccc(C4(C(F)(F)F)CC4)cc3)cc2[nH]1)c1cnccn1 | 26.9% (inactive) |
| CC(=O)OCC(=O)C1(O)C(C)CC2C3C=C(C)C4=Cc5c(cnn5-c5ccccc5)CC4(C)C3C(O)CC21C (stereo not given) | 4.55% (active) |
| CNC(=O)NCC1OC(n2cnc3c(NC(=O)Nc4ccccc4)ncnc32)C(O[Si](C)(C)C(C)(C)C)C1O[Si](C)(C)C(C)(C)C (stereo not given) | 46.2% (inactive) |
| O=C(CN1CCOCC1)Nc1ccc2ncnc(Nc3ccc(Oc4cccc(C(F)(F)F)c4)c(Cl)c3)c2c1 | 26% (inactive) |
| COc1cccc(CCC(=O)c2cc3c(N)c(C(=O)Nc4ccccc4)sc3nc2C)c1 | 37.5% (inactive) |
| Cc1ccc2[nH]c(=O)cc(-n3nncc3COc3ccc(C=O)cc3)c2c1 | 89.7% (inactive) |
| Cc1ccccc1CNc1ccc(N2CCOCC2)cc1 | 101% (inactive) |
| CCC(C)N(CCNc1cc(OC)cc2cccnc12)CCC(C)C (stereo not given) | 50% (inactive) |
| CN1CCN(c2cc(F)c(NC3=C(Cl)C(=O)c4ncccc4C3=O)c(F)c2)CC1 | -59.7% (active) |
| CC1CCN(C(=O)OCc2nc3nc(Cl)nc(N4CCOCC4)c3[nH]2)CC1 | -67.8% (active) |
| CCOC(=O)C1CC(=O)c2cc(OC)c(OC)cc2C1 (stereo not given) | 84.9% (inactive) |
| CN(C)CCCn1c2c(c3ccc(-c4ccn[nH]4)cc3c1=O)C(=O)c1ccccc1-2 | 25.9% (inactive) |
| Nc1nnc2cc(Cl)ccc2n1 | 94.7% (inactive) |

| SMILES | growth |
| --- | --- |
| Cc1cccc(C)c1-c1cc(Cc2ccc(Cl)cc2)c(=O)[nH]n1 | 95.3% (inactive) |
| OC1(c2ccc(Cl)c(C(F)(F)F)c2)CCN(CCCC(c2ccc(F)cc2)c2ccc(F)cc2)CC1 | -80.5% (active) |
| CC(C)CN(C(=O)c1ccc(Cl)cc1)c1c(N)n(CC(C)C)c(=O)[nH]c1=O | 98.8% (inactive) |
| COc1cccc(/C=C2\COc3ccc(-c4ccccc4)cc3C2=O)c1 | 25.2% (inactive) |
| COc1cc(C2NC(c3cc(OC)c(OC)c(OC)c3)C(C#N)(C#N)C2(C#N)C#N)cc(OC)c1OC (stereo not given) | 95.6% (inactive) |
| C#Cc1cccc(NC(=O)Nc2cccc(N=C=S)c2)c1 | 90.9% [8.25 µM] (inactive) |
| O=C(N/N=C/c1ccc(F)cc1)c1ccccc1Nc1cccc(C(F)(F)F)c1 | 92.8% (inactive) |
| CC1=CC2(C)/C=C(C)/C=C\CC(O)/C=C3/C=CC(=C4C(=O)OC2(CC1C)C4=O)OC3 (stereo not given) | -50.5% (active) |
| COc1ccc(C2CC(c3cccc(Nc4ccncc4)c3)=NN2c2ccc(Cl)cc2)cc1 (stereo not given) | -23% (active) |
| CCn1cc(C2NC(=O)c3ccccc3N2)c2cccc(C)c21 (stereo not given) | -39.8% (active) |
| O=C(/C=C/c1ccc[nH]1)c1ccc(-n2ccc(C(F)(F)F)n2)cc1 | -6.16% (active) |
| Fc1ccc2nc3c(cc2c1)CSc1nnc(-c2ccc[nH]c2=S)n1N3 | 86.8% (inactive) |
| N/C(=N\N=C\c1cc2ccccc2[nH]1)N/N=C/c1cc2ccccc2[nH]1 | 98% (inactive) |
| COc1cc2oc(-c3cccc(C(=O)Nc4ccc(Cl)cc4)c3)cc(=O)c2c(OC)c1OC | 25.2% (inactive) |
| COc1ccc(/C=N/NC(=O)c2cccc3cc[nH]c23)cc1O | 54.8% (inactive) |
| O=C1Nc2c(ccc(Cl)c2Cl)/C1=C/c1ccccn1 | 71% (inactive) |
| O=C1Nc2c(ccc(Cl)c2Cl)/C1=C/c1ccc(O)cc1 | 64.1% (inactive) |
| CC1NC(=S)NC(=O)/C1=C/c1cc(=O)oc2c1ccc1ccccc12 (stereo not given) | 73.8% (inactive) |
| Clc1cc(Cl)cc(N2N=C(c3cccc(Nc4ccncc4)c3)CC2c2ccc(Br)cc2)c1 (stereo not given) | 69.7% (inactive) |
| CCNNC(=O)[C@@H]1[C@H](c2cc(OC)c(OC)c(OC)c2)c2cc3c(cc2[C@H](O)[C@H]1CO)OCO3 | -18.7% (active) |
